Test results published in PubChem BioAssay AID493131 (Broad Institute, 2011).
The campaign covered roughly 340,000 compounds. About 3,300 (0.97%) were called active.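 How the source made its calls: active means mean activation above about 17%, with every replicate also reaching it (limit read from the data, passing the limit was not always enough); inconclusive means only one of the two conditions met; inactive means the rest.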 The entries come from a sample that favours actives as a whole.

target: Protein FosB (Mus musculus) (UniProt P13346); test: activators of delta FosB homodimer, primary screen, biochemical, fluorescence polarization, TAMRA-CDK5 oligo, single point (AID 493131); conditions: purified delta FosB, at 25 µM, stronger effect = higher value, percent of positive-control signal above neutral wells;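 further: fluorescence polarization rise as delta FosB binds a TAMRA Cdk5 AP-1 oligo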
Sequence (P13346 whole entry, looked up): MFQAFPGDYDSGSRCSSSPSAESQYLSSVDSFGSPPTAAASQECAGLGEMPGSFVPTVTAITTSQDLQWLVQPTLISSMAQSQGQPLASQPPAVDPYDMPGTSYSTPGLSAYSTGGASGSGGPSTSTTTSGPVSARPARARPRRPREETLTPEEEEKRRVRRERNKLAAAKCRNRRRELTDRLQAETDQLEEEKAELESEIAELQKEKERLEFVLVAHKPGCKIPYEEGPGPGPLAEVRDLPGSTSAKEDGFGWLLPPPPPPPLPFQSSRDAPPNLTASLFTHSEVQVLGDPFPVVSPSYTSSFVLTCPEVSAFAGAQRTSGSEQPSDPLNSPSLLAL

activation, active:
O=C(Nc1cccnc1Cl)c1cc(-c2ccccc2O)on1 64.8%, O=C(Cn1cnc2c(nnn2Cc2ccc(F)cc2)c1=O)NCc1ccc2c(c1)OCO2 17.6%, COc1ccccc1CNC(=O)Cn1c(=O)oc2cc(Cl)ccc21 46.6%, Cc1ccc2nc(NC(=O)C3CCN(S(=O)(=O)c4ccc5c(c4)oc(=O)n5C)CC3)sc2c1 28.8%, N#Cc1c(N)nc2c3c(sc(=N)c2c1N)NC(=O)CC3c1ccccc1Cl (configuration not stated) 57.2%, CCCCn1c(N)c(N(CCC(C)C)C(=O)COC(=O)c2ccc(CC)cc2)c(=O)[nH]c1=O 23.1%, Cc1ccc(OCC(=O)Nc2ccccc2C(=O)NC2CC2)cc1C 36.7%, CCN(CC)CCOc1ccc2c(c1)C(=NNC(=O)c1ccccn1)c1cc(OCCN(CC)CC)ccc1-2 79.1%, Cc1cccc(OCC(O)CN2CCN(CCN3C(=O)c4cccc5cccc(c45)C3=O)CC2)c1C (configuration not stated) 62.2%, COc1ccc(CNC(=O)c2nnn(CC(=O)Nc3cc(C)cc(C)c3)c2N)cc1 48.3%, COc1ccc(-c2cc3n(n2)CCc2nc4ccccc4n2-3)cc1 18.1%, COc1ccc(Cn2c(O)c(/C=C3/C=CC=N3)c(=O)[nH]c2=O)cc1 25.7%, COc1ccc(-c2cc(=O)oc3cc(OC(C)C(=O)Nc4ccc(CN5CCOCC5)cc4)ccc23)cc1 (configuration not stated) 28.5%, Cc1cc(NC(=O)CSc2nc3cc(Cl)ccc3c(=O)n2Cc2ccco2)no1 41.2%, Nc1ccc(C(=O)OCC(=O)NC2CCCc3ccccc32)cc1[N+](=O)[O-] (configuration not stated) 35.5%, COc1ccc(Br)cc1C(=O)NC(=S)Nc1cc(-c2nc3ccccc3[nH]2)ccc1C 30.2%, COC(=O)c1nc2n(n1)C(c1ccc([N+](=O)[O-])cc1)C(C(=O)Nc1ccc(Cl)cc1)=C(C)N2 (configuration not stated) 34.5%

activation, inactive:
Cc1nnc(NC(=O)C(c2ccccc2)c2ccccc2)s1 -0.437%, Cc1ccsc1C(=O)NNC(=O)COc1ccc(Br)cc1 -0.652%, Nc1ccccc1/C=N\N=C/c1ccccc1N 1.65%, COC(=O)c1cc(NC(=O)CN2CCN(C(C)=O)CC2)cc(C(=O)OC)c1 2.81%, COc1ccc(C2CC(=O)Nc3sc(=N)c4c(N)c(C#N)c(N)nc4c32)cc1OC (configuration not stated) 2.35%, CC12CN(Cc3ccccc3)CC(C)(CN(Cc3ccccc3)C1)C2=NO -1.53%, CCOc1cc(NC(=O)c2ccccc2C(=O)O)c(OCC)cc1NC(=O)c1ccccc1F -3.46%, O=C(c1ccc(NS(=O)(=O)c2ccc3[nH]c(=O)[nH]c3c2)cc1)N1CCCCC1 -5.69%, O=C(NCc1ccco1)c1ccc(Cn2c(=O)c3sccc3n(Cc3ccc(F)cc3)c2=O)cc1 -6.02%, Cc1ccc(S(=O)(=O)NCC(=O)Nc2ccc3c(c2)OCCO3)cc1 -0.347%, CCCCn1c(N)c(N(CC(C)C)C(=O)c2ccc(-n3c(C)ccc3C)cc2)c(=O)[nH]c1=O 8.61%, Cc1csc(CN(C)C(=O)CC2C(=O)NCCN2CC(C)(C)C)n1 (configuration not stated) -10.6%, O=C(Nc1ccc2ccccc2c1)/C(=C\c1ccc2c(c1)OCO2)NC(=O)c1ccco1 5.94%, Cc1ccc(NC(=O)NNC(=O)c2sccc2-n2cccc2)cc1 -2.71%, Cc1cccc(C)c1NC(=O)C1(C)c2cccc[n+]2CC(=O)N1Cc1cccs1 (configuration not stated) -6.06%, Cc1cccc(-n2nc3c(c2NC(=O)c2cc4ccccc4o2)CS(=O)(=O)C3)c1 -22.1%, Clc1ccc(-n2nnnc2-c2cnc(-c3ccccn3)nc2-c2cccs2)cc1 -8.45%, COc1cc(O)c2c(=O)c3c(O)c(O)ccc3oc2c1OC -1.22%, CCOC(=O)c1ccc(NC(=O)C2CC(=O)Nc3nc4ccccc4n32)cc1 (configuration not stated) 7.67%, CCCSc1nc2sc3c(c2c(=O)n1-c1ccc(OC)cc1)CCN(C)C3 -14.7%, COc1cccc(NC(=O)Cn2c3ccccc3c3nc4n(c(=O)c32)CCS4)c1 10.7%, O=C1CC(Sc2ncn[nH]2)C(=O)N1c1ccccc1 (configuration not stated) 1.52%, O=C(Nc1ccc(N2CCN(C(=O)c3cccs3)CC2)cc1)c1cccnc1Cl -0.363%, CC(C)CCNC(=O)c1ccc2c(Cl)c3c(nc2c1)CCC3 -19.8%, O=C(NCC1CCCCC1)NCC1CCCCC1 -3.89%, Cc1cc(C)n2nc(CNS(=O)(=O)c3c(F)c(F)c(F)c(F)c3F)nc2n1 -1.9%, O=C(NC(=S)Nc1ccc(NC(=O)c2cccs2)cc1)c1ccc([N+](=O)[O-])cc1 -0.174%, COc1ccc(CCN(C)C(=O)C23CC4CC(CC(Cl)(C4)C2)C3)cc1OC -11.5%, Cc1sc2nc(COC(=O)C(NC(=O)c3ccc(Cl)cc3Cl)C(C)C)[nH]c(=O)c2c1C (configuration not stated) -6.82%, Cc1ccc(-c2cnc(NC(=O)CCC(=O)N(C)Cc3ccccc3)n2C)cc1 -2.74%, CC1(C)CC2CC(C)(CN2c2ncnc3ccc(Br)cc23)C1 (configuration not stated) -14.7%, Cc1nn(C)cc1CNC(=O)Nc1ccc(Cl)cc1 -6.86%, COc1cc2[nH]c(=O)n(CCC(=O)NC3CCN(Cc4ccccc4)CC3)c(=O)c2cc1OC -7.1%, CCOC(=O)C1=C(COC(=O)[C@H](C)NS(=O)(=O)c2ccccc2F)NC(=O)NC1C (some centres not stated) -4.67%, CCn1cc(CN2CCC(C(=O)Nc3cccc(-c4cccc(Cl)c4)c3)CC2)c(C)n1 -5.85%, CSc1nc2c(c(=O)[nH]1)C(c1cccc(Cl)c1Cl)CC(=O)N2 (configuration not stated) -2.19%, O=C(NCCOc1ccccc1F)Nc1ccc(Br)cc1 -2.98%, Cc1cc(SCC(=O)NCCN2C(=O)CSC2=O)nc2ccccc12 5.19%, Cc1ccc(NC(=O)Cn2nnc(C(=O)NCc3ccco3)c2N)c(C)c1 14.6%, CC(C(=O)O)N1C(=O)c2cccc3cccc1c23 (configuration not stated) 2.8%, O=C(NCc1cccnc1)C(=O)Nc1nc(-c2ccccc2)cs1 -5.18%, CC(Sc1nncn1C)C(=O)Nc1ccccc1-c1ccccc1 (configuration not stated) -4.45%, O=C1c2cccc3cccc(c23)C(=O)N1CCCCCc1n[nH]c(=S)o1 -2.23%, COC(=O)c1ccc(C2C(Oc3ccccc3C)C(=O)N2CCc2ccc(OC)c(OC)c2)cc1 (configuration not stated) -14.8%, Cc1cccc(C)c1NC(=S)N(Cc1cccnc1)Cc1ccccc1Cl 2.24%, COc1cc(C(=O)N2CCN(C/C=C/c3ccccc3)CC2)cc(OC)c1C -7.31%, COc1ccc(OC)c(S(=O)(=O)Nc2c(C)nn(C)c2C)c1 1.81%, NC(=NC(=O)c1ccccc1)C1=C(O)CCC1=O -12.8%, C/C(CC(=O)Nc1cccc(C(F)(F)F)c1)=N\NC(=O)C(=O)NCC(C)C -12.7%, CCC1=C(OC(=O)N(CC)CC)N2C(=O)OC(=NCCc3c[nH]c4ccccc34)[C@]2(C)[C@H]2C1=CC[C@H]1C(=O)N(CC)C(=O)[C@H]12 -18.3%, COc1ccc2c(CC(=O)Nc3nnc(C4CC4)s3)coc2c1 -0.902%, CCn1cc(C(=O)OCC(=O)Nc2cccc(C)c2)c(=O)c2ccc(C)nc21 -9.83%, COc1cccc(CN(C)CC(=O)Nc2sc3c(c2C#N)CCC3)c1 -3.77%, COc1ccc(C)cc1NC(=O)CCCN1C(=O)NC(C)(C)C1=O 1.82%, Cc1c(C(=O)NCCN2CCOCC2)sc2nc(-c3ccc(F)cc3)cn12 -10.6%, COc1ccc(N(C)S(=O)(=O)c2ccc3c(c2)CC(C)N3C(=O)C2CC2)c(OC)c1 (configuration not stated) -12.2%, COc1ccccc1NC(=O)CCC(=O)OC(C)C(=O)c1ccccc1 (configuration not stated) -0.918%, COc1ccc2c(c1)c(C(=O)N/N=C/c1cccs1)c(C)n2C -3.67%, Cc1ccc(/C=N/NC(=O)COc2ccccc2-c2ccccc2)cc1 2.13%, Cc1ccc(S(=O)(=O)N2CCN(C(=O)COC(=O)/C=C/c3cccc(Cl)c3)CC2)c(C)c1 -10.6%, N#Cc1c(NC(=O)CSc2nc3ccccc3c(=O)n2Cc2ccco2)sc2c1CCCC2 6.6%, CCCOc1ccc(Cn2c(O)cc(=O)[nH]c2=O)cc1 3.75%, O=c1[nH]snc1-c1c(Cl)cccc1Cl -3.4%, COC(=O)c1cc(OC)c(OC)cc1NC(=O)CSc1ccc(C)cc1 -0.589%, CCC(=O)Nc1ccc2nc(C)n(Cc3ccccc3Cl)c(=O)c2c1 -9.12%, CCCCOc1ccc(NC(=O)CSCC(=O)OCC)cc1 -6.39%, COc1cc2ccccc2cc1C(=O)Nc1ccccc1C -12.4%, O=C(CN1C(=O)c2cccc3cccc(c23)C1=O)N1CCCCC1 2.41%, CC(=O)Nc1ccc(NC(=O)COc2ccc(-c3ccccc3)cc2)cc1 14.5%, COC(=O)c1ccc2ccccc2c1OC1OC(CO)C(O)C(O)C1NC(C)=O (configuration not stated) -0.206%, CCCCn1c(N)c(N(CCC(C)C)C(=O)COC(=O)c2cccnc2OCC)c(=O)[nH]c1=O 1.39%, CCCOCC(O)CC(CC)C(=O)NNC(=S)Nc1ccccc1 (configuration not stated) -0.789%, O=C(Nc1nnc(Cc2ccccc2)s1)c1cnccn1 -3.57%, CCc1nnc(NS(=O)(=O)c2ccc(NC(=S)NC(=O)/C=C/c3cccs3)cc2)s1 -19.1%, COc1ccc(NC(=O)c2ccc(C#CC(C)(C)O)cc2)cc1 -5.48%
